Assay outcomes deposited in PubChem by several laboratories.
Bcl-xL primary – Bcl-xL (human) inhibition. 320,000 tested, 0.7% active. GST-Bcl-xL / FITC-Bim BH3 peptide fluorescence polarization. inhibition, % at 10.9 µM. AID 2129;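 active means inhibition above the mean of all tested compounds plus 3 SD, cutoff set per campaign, cut at about 30% in these data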;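 further: inhibitors lower millipolarization by displacing the labeled peptide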
E coli Lon inh – inhibitors of E. coli Lon protease; P0A9M0; purified E. coli Lon protease, fluorescence polarization; inhibition, % at 7.94 µM; 360,000 tested, 0.42% active; in the data active means inhibition above about 13%, passing the limit was not always enough
Target sequence (P0A9M0 whole entry, looked up): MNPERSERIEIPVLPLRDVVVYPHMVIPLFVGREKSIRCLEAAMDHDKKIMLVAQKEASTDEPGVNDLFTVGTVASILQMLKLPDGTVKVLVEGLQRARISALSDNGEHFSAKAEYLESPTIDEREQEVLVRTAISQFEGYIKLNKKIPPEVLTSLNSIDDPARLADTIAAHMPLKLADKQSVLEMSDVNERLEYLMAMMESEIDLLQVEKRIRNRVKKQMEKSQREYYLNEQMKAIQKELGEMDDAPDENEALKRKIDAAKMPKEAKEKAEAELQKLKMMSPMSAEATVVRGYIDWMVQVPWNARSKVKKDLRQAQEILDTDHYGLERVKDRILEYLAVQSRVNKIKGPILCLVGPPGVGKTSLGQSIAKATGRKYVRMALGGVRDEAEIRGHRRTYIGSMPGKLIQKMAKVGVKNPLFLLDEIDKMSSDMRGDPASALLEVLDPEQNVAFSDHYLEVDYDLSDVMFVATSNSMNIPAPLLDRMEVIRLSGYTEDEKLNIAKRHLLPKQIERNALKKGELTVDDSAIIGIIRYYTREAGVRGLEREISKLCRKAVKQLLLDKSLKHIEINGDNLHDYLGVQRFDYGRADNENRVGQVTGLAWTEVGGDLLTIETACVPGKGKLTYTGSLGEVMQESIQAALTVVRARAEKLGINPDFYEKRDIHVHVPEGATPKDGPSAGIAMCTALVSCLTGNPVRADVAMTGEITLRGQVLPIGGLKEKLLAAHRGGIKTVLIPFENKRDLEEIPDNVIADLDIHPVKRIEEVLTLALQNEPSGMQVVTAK
Keap1-Nrf2 PPI – disrupts human Keap1 binding to Nrf2 peptide | inhibition, % at 9.4 µM | Q14145 | 340,000 tested, 0.15% active | Keap1 Kelch-Nrf2 peptide fluorescence polarization, 1536-well; in the data active means inhibition above about 12%;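 further: human Keap1 Kelch domain with fluorescein labeled Nrf2 9mer peptide probe; higher means more block of Keap1 binding to Nrf2 peptide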
GLD-1 RNA inh – GLD-1-TGE RNA interaction inhibition (C. elegans); Q17339; 320,000 tested, 0.44% active; purified GLD-1 + fluorescein TGE RNA, fluorescence polarization; AID 2280; inhibition, % at 5.96 µM;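 active means percent inhibition above a per-plate cutoff, the plate mean of test compounds plus 3 SD, cut at about 30% in these data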
C-LANA FP – inhibitors of KSHV LANA C-terminal domain DNA binding | MBP-C-LANA/FAM-LBS DNA binding, fluorescence polarization | AID 504423 | 340,000 tested, 0.078% active | inhibition, % at 9 µM;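 active means highest replicate inhibition at or above 60% at 9 µM, even if other replicates fall short; inactive means all replicates below 60% inhibition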
MCL1 BIM primary – disrupts human MCL1 binding to BIM-BH3 peptide | GST-MCL1 / FITC-Bim-BH3 fluorescence polarization | inhibition, % at 10.9 µM | 320,000 tested, 0.68% active;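 active means inhibition above the mean inhibition of all tested compounds plus 3 SD, set per campaign, cut at about 40% in these data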;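 further: higher means more loss of mP so more displacement of Bim peptide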
BCLXL inh confirm – counter-screen for MCL1 inhibitors: confirmation of human Bcl-xL inhibitors; shares compounds with MCL1 BIM primary; GST-Bcl-xL / FITC-Bim BH3 peptide FP binding; inhibition, % at 10.9 µM; 1,700 tested, 54% active; AID 2166;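 active means inhibition above a cutoff equal to the mean inhibition of all tested compounds plus 3 SD, cut at about 30% in these data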
MCL1 inh confirm – MCL1-BIM-BH3 interaction inhibition, confirmation; shares compounds with MCL1 BIM primary; GST-MCL1 / FITC-Bim-BH3 fluorescence polarization; inhibition, % at 10.9 µM; 1,700 tested, 61% active; AID 2168;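 active means inhibition above the average of all tested compounds plus 3 SD, cut at about 40% in these data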
Numbers stand for hits; i = inactive; nt = no result shown; + = active, no number. Shown are actives, neighbours in structure and some others; about 1.3% of the full set was active somewhere.

SMILES	Bcl-xL primary	E coli Lon inh	Keap1-Nrf2 PPI	GLD-1 RNA inh	C-LANA FP	MCL1 BIM primary	BCLXL inh confirm	MCL1 inh confirm
COc1cc(C2Nc3cccc4cccc(c34)N2)cc(OC)c1O	i	i	i	i	i	i	nt	nt
Cc1ccc(NC(=O)c2cc(C)nn2-c2ccccc2)cc1	+	i	i	160.8	i	+	i	i
O=C(CCS(=O)(=O)c1ccccc1)OCc1ccc([N+](=O)[O-])cc1	i	i	i	i	i	i	nt	nt
CCOc1cc(Br)c(Br)c(C=Nc2ccc(NC(C)=O)cc2)c1O	31	i	i	i	i	44	71	116
CCOC(=O)C1Nc2c(F)cc(C)cc2C2C=CCC12 (stereo unspecified)	i	nt	nt	i	nt	i	nt	nt
COc1ccc(/C=N/NC(=O)C(=O)/C=C2\NC3(CCCC3)Cc3ccccc32)cc1	i	i	i	i	i	i	nt	nt
Cc1ccccc1NC(=O)c1ccccc1N(C)S(=O)(=O)c1ccccc1	i	i	i	i	i	i	nt	nt
COc1ccc(CN2C(=O)Cc3c2nc(N)c2c(N)nc(N4CCCCC4)c(C#N)c32)cc1	44.5	nt	nt	i	nt	65.8	i	i
CN1C(=CC=C2C=C(I)C(=O)C(I)=C2)C(C)(C)c2ccccc21	nt	i	i	nt	i	nt	nt	nt
Cc1ccc(C(=O)Nc2nnc(CC(=O)N/N=C/c3ccc(O)c(O)c3)s2)cc1	i	i	i	i	i	76	51	80
O=C(Cc1cccs1)Nc1nnc(CCc2ccccc2)s1	i	i	i	i	i	i	nt	nt
CCCCn1c(N)c(NCc2ccccc2)c(=O)[nH]c1=O	i	i	i	i	i	i	nt	nt
c1ccc(CN(Cc2ccccc2)c2nn[nH]n2)cc1	i	i	i	i	i	45.9	i	i
CCOc1ccc(S(=O)(=O)NCCC(=O)NCC2(N3CCCCC3)CCCCC2)cc1	i	i	i	i	i	i	nt	nt
CCc1cc[n+](-c2nc3ccccc3nc2[N-]S(=O)(=O)c2ccc(Br)s2)cc1	82.7	i	i	i	i	93.8	70.5	87.5
CC(=O)Nc1cccc(C2=CC(c3ccco3)n3ncnc3N2)c1 (stereo unspecified)	116	nt	nt	69	nt	123	141	177
COC(=O)c1ccc(N=NN2CCOCC2)cc1	i	i	i	i	i	i	nt	nt
COC(=O)C[C@H](NC(=O)Cn1cnc2c(SC)nc(N)nc21)C(=O)OC	nt	i	i	i	i	nt	nt	nt
COc1ccc2c(c1)c(CC(=O)OCC(=O)O)c(C)n2C(=O)c1ccc(Cl)cc1	i	i	i	i	i	82	i	i
N#Cc1c(N2CCCC(O)C2)nc(N)c2c(N)nc3c(c12)CC(=O)N3C12CC3CC(CC(C3)C1)C2 (stereo unspecified)	i	35	i	i	i	54	i	i
COc1ccc(NC(=O)c2ccco2)cn1	70	i	i	60	i	75	64	86
Cc1cccn2c(=O)c(C=O)c(N3CCN(c4ccccc4)CC3)nc12	37	i	i	i	i	60	39	49
COC(=O)c1cc(O)cc(OC)c1Oc1cc(C)cc(O)c1C(=O)O	i	i	i	i	i	73	i	76
O=c1[nH]c(Nc2ccccn2)cc2ccccc12	i	i	i	i	i	i	nt	nt
CCOC(=O)CSc1nnc(-c2cc(OC)c(OC)c(OC)c2)o1	i	i	i	i	i	i	nt	nt
SMILES	Bcl-xL primary	E coli Lon inh	Keap1-Nrf2 PPI	GLD-1 RNA inh	C-LANA FP	MCL1 BIM primary	BCLXL inh confirm	MCL1 inh confirm
C=CCn1c(COc2ccc(OC)cc2)nnc1SC(C)C(=O)NC1CC1 (stereo unspecified)	i	i	i	i	i	i	nt	nt
Cc1ccc(Cl)cc1NC(=O)c1ccccc1OCC(=O)N1CCOCC1	i	i	i	i	i	63	i	i
COC(=O)c1cc(NC(=O)Cc2cccs2)cc(C(=O)OC)c1	i	i	i	i	i	44	i	i
COCCNC(=O)C1Nc2ccc(C(F)(F)F)cc2C2C=CCC12 (stereo unspecified)	i	i	i	i	i	i	nt	nt
COc1ccc2c(c1)c(CC(=O)OCC(N)=O)c(C)n2C(=O)c1ccc(Cl)cc1	i	i	i	i	i	i	nt	nt
CCC(=O)N1CCN(c2ccc(NC(=O)c3cccs3)cc2)CC1	i	i	i	i	i	42	i	i
